In the library only some 1.8% were active in any assay of this set; here they are far more common.
GSTO1 counter = inhibitors of recombinant GSTO1, primary screen, counter-screen for RBBP9 inhibitor project, biochemical, fluorescence polarization; actives 1.1% (n = 300,000); inhibition, % at 5.96 µM; AID 1974, 2009; activity-based probe fluorescence polarization; Glutathione S-transferase omega-1 (Homo sapiens), P78417;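 active = inhibition above the campaign mean inhibition plus 3 SD, cut at about 35% in these data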;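 also: 0% = GSTO1-1 with DMSO and 100% = wells lacking GSTO1-1 enzyme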
PAD4 inh = human PAD4 inhibitors, primary screen, biochemical, fluorescence polarization, 1536-well format; recombinant PAD4, RCA probe fluorescence polarization; inhibition, % at 6.36 µM; actives 0.41% (n = 330,000);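 active = percent inhibition above a cutoff equal to the mean of all tested compounds plus 3 SD, cut at about 15% in these data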;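 also: 0% = PAD4 with RCA probe and DMSO and 100% = probe without PAD4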
PME-1 primary = PME-1 inhibitors via competitive probe labeling, primary screen, biochemical, fluorescence polarization, FP-Rh probe, HTS; recombinant PME-1; inhibition, % at 5.9 µM; actives 0.53% (n = 320,000); AID 2130, 2009;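 active = inhibition above the campaign mean of all compounds plus 3 SD, cut at about 26% in these data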;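 also: competitive labeling of PME-1 active site by serine hydrolase directed probe; 0% = PME-1 with DMSO and 100% = wells lacking PME-1 enzyme; inhibitors block probe labeling so polarization falls and inhibition rises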
Target sequence (Q9Y570 whole entry, looked up): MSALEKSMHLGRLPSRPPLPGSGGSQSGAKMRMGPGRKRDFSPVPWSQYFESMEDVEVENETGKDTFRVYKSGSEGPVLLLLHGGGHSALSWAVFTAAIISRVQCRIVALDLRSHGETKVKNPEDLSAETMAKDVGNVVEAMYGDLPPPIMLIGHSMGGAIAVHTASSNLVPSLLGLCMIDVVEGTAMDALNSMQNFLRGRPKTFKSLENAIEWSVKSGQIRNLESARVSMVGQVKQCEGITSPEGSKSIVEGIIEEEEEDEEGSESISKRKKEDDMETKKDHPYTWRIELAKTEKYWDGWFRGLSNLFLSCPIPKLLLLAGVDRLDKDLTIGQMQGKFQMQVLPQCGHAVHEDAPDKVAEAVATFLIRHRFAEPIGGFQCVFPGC
LYPLA1 inh = LYPLA1 inhibitors, primary screen, counter-screen for PME1 inhibitor project, biochemical, fluorescence polarization, FP-Rh probe ABPP; Acyl-protein thioesterase 1 (Homo sapiens), O75608; recombinant LYPLA1; inhibition, % at 5.9 µM; actives 0.16% (n = 320,000); AID 2174, 2009;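 active = inhibition above the mean of all tested compounds plus 3 SD, set per campaign, cut at about 14% in these data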;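 also: inhibitors block serine hydrolase probe labeling of LYPLA1 so polarization falls; 0% = enzyme with DMSO and 100% = wells lacking LYPLA1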
Target sequence (O75608 whole entry, looked up): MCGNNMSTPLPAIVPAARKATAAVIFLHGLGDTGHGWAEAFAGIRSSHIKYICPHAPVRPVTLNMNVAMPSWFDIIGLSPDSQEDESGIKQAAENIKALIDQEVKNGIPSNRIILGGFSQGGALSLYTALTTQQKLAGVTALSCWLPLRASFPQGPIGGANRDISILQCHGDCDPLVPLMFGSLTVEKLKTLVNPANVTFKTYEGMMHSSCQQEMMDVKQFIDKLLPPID
Fam108B counter = mouse Fam108B serine hydrolase inhibitors, primary screen, counter-screen for RBBP9 inhibitor project, biochemical, fluorescence polarization. AID 1947, 2009. actives 0.33% (n = 300,000). recombinant Fam108B, FP-Rh probe fluorescence polarization. inhibition, % at 9.51 µM;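 active = inhibition above the screen mean inhibition plus 3 SD, computed separately per campaign, cut at about 18% in these data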;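 also: inhibitors lower polarization as less probe binds the enzyme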
LYPLA2 counter = LYPLA2 inhibitors, primary screen, counter-screen for PME1 inhibitor project, biochemical, fluorescence polarization, FP-Rh probe ABPP. recombinant LYPLA2. inhibition, % at 5.9 µM. actives 0.38% (n = 320,000). AID 2177, 2009;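 active = inhibition above the screen-wide mean plus 3 SD, limit set per campaign, cut at about 26% in these data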;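 also: 0% = LYPLA2 with DMSO and 100% = wells lacking LYPLA2 enzyme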
LYPLA1 conf = LYPLA1 inhibitors, retest, confirmation, counter-screen for PME1 inhibitor project, biochemical, fluorescence polarization, FP-Rh probe ABPP | shares compounds with LYPLA1 inh | recombinant LYPLA1 | inhibition, % at 5.9 µM | actives 69% (n = 480) | AID 2233, 2010;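 active = mean inhibition across replicates above the hit cutoff set in the primary screen, cut at about 15% in these data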;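 also: loss of FP-Rh probe labeling of LYPLA1 seen as lower polarization; 0% = LYPLA1 with DMSO and 100% = wells lacking LYPLA1 enzyme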
* hit, by the source's call; . = no result given.

SMILES | GSTO1 counter | PAD4 inh | PME-1 primary | LYPLA1 inh | Fam108B counter | LYPLA2 counter | LYPLA1 conf
CCOC(=O)c1c(NC(=O)CSc2ncnc3ccccc23)sc(C(C)=O)c1C | -6 | 10 | 4 | 16* | -1 | 5 | 8
COc1cc(OC)c(OC)cc1/C=C1\Oc2cc(OCC(=O)N3Cc4ccccc4C[C@H]3C(=O)O)ccc2C1=O | -74 | 3 | -12 | 25* | 2 | -6 | 22*
COc1cc2c(cc1OC)CN(S(=O)(=O)/C=C/c1ccccc1)CC2 | 4 | 2 | 2 | 0 | -2 | -4 | .
CCOc1cc(CN2CCCC(C(=O)c3cccc(C(F)(F)F)c3)C2)ccc1O (centres undefined) | 5 | -1 | 0 | 35* | -2 | -1 | 42*
CCN(CC)S(=O)(=O)c1cccc(-c2nnc(SCc3nc4ccccc4s3)o2)c1 | 9 | -5 | 0 | 14* | -6 | -7 | 21*
CC(=O)NN1C(=O)c2ccccc2NC1c1ccc([N+](=O)[O-])o1 (centres undefined) | 17 | -1 | -2 | 1 | 1 | 5 | .
O=C(NC1CCCCC1)C(c1ccc(Cl)cc1)N(C(=O)c1ccccn1)c1cccnc1 (centres undefined) | -1 | 2 | 2 | 1 | -2 | 6 | .
CCOc1cccc(=O)c2c(C)n(-c3ccc(C(=O)O)cc3)c(C)c12 | 24 | 7 | -15 | 8 | 13 | 1 | .
Cc1csc(=O)n1CCC(=O)OC(C)C(=O)NCc1ccccc1 (centres undefined) | . | 4 | . | . | . | . | .
COc1ccccc1/C=C/C=N/N1CCN(Cc2ccccc2)CC1 | 3 | 0 | 0 | 19* | 4 | 16 | 12
CC1CCc2c(sc(NC(=O)CN3CCN(C(=O)c4ccco4)CC3)c2C#N)C1 (centres undefined) | -4 | 4 | 0 | 42* | -3 | 25 | 42*
CN(CC(=O)Nc1cccc(F)c1)C(=O)/C=C/c1ccc2ccccc2n1 | 1 | 2 | -3 | -1 | -3 | -2 | .
COC(=O)C(COC(=O)c1c(F)cccc1F)NC(=O)c1c(F)cccc1F (centres undefined) | -2 | -2 | 1 | 6 | 4 | 5 | .
Cc1ccc(NC(=O)COc2ccc(/C=C3/SC(=Nc4ccccc4)N(Cc4cccnc4)C3=O)cc2)cc1 | 0 | -3 | 0 | 68* | -11 | 0 | -1
O=C(Nc1ccc(Oc2cccnc2)cc1)C1CCN(Cc2cc(Cl)ccc2O)CC1 | 0 | -1 | -3 | 21* | -1 | 25 | 18*
CC(CN1CCN(C/C=C/c2ccccc2)CC1)c1ccccc1 (centres undefined) | -5 | -2 | -2 | 6 | 2 | 7 | .
CC(C)Nc1nnc(SCC(=O)Nc2sccc2C#N)s1 | . | -5 | 5 | -10 | . | -10 | .
COC(=O)c1cccc(NC(=O)c2ccc3c(c2)C(=O)N(Cc2cccnc2)C3=O)c1 | 3 | 3 | 7 | 20* | 1 | 8 | 19*
O=C(NCC1CCCCC1)c1cc(S(=O)(=O)N2CCOCC2)ccc1F | . | 2 | -1 | 2 | . | 6 | .
CCN(CC)S(=O)(=O)c1cccc(NC(=O)COC(=O)C2CC3C=CC2C3)c1 (centres undefined) | 2 | 4 | 1 | 30* | 11 | 13 | 28*
COc1cccc(Nc2nc3ccccc3nc2NS(=O)(=O)c2cccs2)c1 | 29 | -2 | 20 | 2 | 6 | -1 | .
O=C(CN1CCN(c2ccccn2)CC1)Nc1cc(C(F)(F)F)ccc1Cl | 8 | -5 | 10 | 54* | 7 | -5 | 55*
Cc1cc(C)n(-c2ccc(C(=O)OCC(=O)N3CCN(c4ccccc4)CC3)cc2)n1 | . | -3 | . | . | . | . | .
CN(C(=O)c1cc2c(s1)-c1ccccc1S(=O)(=O)C2)c1ccccc1 | -5 | -9 | -1 | -1 | -5 | 1 | .
CCOC(=O)c1sc2cc([N+](=O)[O-])cc(SCC(=O)OC)c2c1N | 36* | -7 | 8 | 15* | 7 | 4 | 29*
SMILES | GSTO1 counter | PAD4 inh | PME-1 primary | LYPLA1 inh | Fam108B counter | LYPLA2 counter | LYPLA1 conf
CCCCC/C=N/NC(=O)c1[nH]c2ccc([N+](=O)[O-])cc2c1C | 0 | -2 | -19 | 15* | -3 | 0 | 40*
COc1cc(NC(=O)C2CCC(CNc3c(N4CCCCC4)c(=O)c3=O)CC2)cc(OC)c1 (centres undefined) | 7 | 4 | 2 | 24* | 0 | 6 | 31*
COc1ccc(-c2ccc3c(c2)S(=O)(=O)c2cccc(C(=O)N4CCN(C5CCCCC5)CC4)c2C3=O)cc1OC | . | -9 | . | . | . | . | .
Cc1ccc(-n2nc(C)c(C(=O)N3CCN(C(=O)c4ccco4)CC3)c2-n2cccc2)cc1 | 5 | 0 | -5 | -2 | -4 | -3 | .
COc1ccc(CNC(=O)Cn2ccc3cc(S(=O)(=O)N4CCCC4)ccc32)cc1OC | 7 | 2 | 8 | 24* | 3 | 13 | 3
COc1ccc(C(C(=O)NC(C)(C)C)N(C(=O)CCC(=O)Nc2cc(C)on2)c2ccccc2F)cc1 (centres undefined) | 3 | 2 | 2 | 15* | 0 | 2 | 1
CC(=O)Nc1ccc(NC(=O)CC2Nc3cccc4cccc(c34)NC2=O)cc1 (centres undefined) | 28 | -2 | 7 | 6 | 3 | 15 | .
CC(Sc1nc(N)cc(=O)[nH]1)C(=O)Nc1sc2c(c1C#N)CCCC2 (centres undefined) | 7 | 1 | 0 | 30* | -1 | 9 | 39*
O=C(COc1ccc(Cl)cc1)N1CCN(c2ccc([N+](=O)[O-])c(N3CCCCC3)c2)CC1 | -7 | 1 | 1 | 66* | 0 | 21 | 79*
O=C(Nc1ccccc1C(=O)Nc1ccc(Br)cn1)c1cccc([N+](=O)[O-])c1 | 1 | -7 | -5 | 3 | -5 | 2 | .
CCOC(=O)c1c(C)[nH]c(C(=O)OCC(=O)Nc2sc(C(=O)N(C)C)c(C)c2C(=O)OCC)c1C | 8 | -3 | 5 | 47* | -1 | 6 | 74*
O=C(NCC(=O)N1CCN(c2cccc(Cl)c2)CC1)c1ccc(Br)o1 | 7 | 2 | 3 | 14* | 1 | 7 | 16*
CC(=O)Oc1ccc(-c2cc3ccccc3oc2=O)cc1 | 2 | 0 | 1 | 1 | 3 | 5 | .
Cc1ccc(C2(COC(=O)C(C)C)CO2)c(OC(=O)C(C)C)c1 (centres undefined) | -1 | -2 | 0 | 29* | 1 | 4 | 1
COC(CNC(=O)c1ccc2c3c(onc13)-c1ccccc1C2=O)OC | 34 | -10 | 6 | -1 | 5 | -8 | .
COc1ccc(C(=O)CN(CCC(=O)O)S(=O)(=O)c2ccc([N+](=O)[O-])cc2)cc1 | 4 | 5 | 5 | 0 | -4 | 4 | .
